# Screens (PubChem)
# Sampled rows, rich in hits. Any-hit rate of the full collection: about 3.1%.
# LMP1 NFkB inh – EBV LMP1-driven NF-kappaB luciferase reporter inhibitors, primary screen, cell-based, luminescence, single point; LMP1-induced NF-kappaB luciferase reporter cells; inhibition, % at 12.5 µM; 0.69% of 350,000 active; AID 504558, 2011; in the data active = inhibition above about 41%;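 also: 0% = neutral control wells and 100% = reference inhibitor control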
# PAX8 inh HTS – inhibitors of PAX8-driven TPO luciferase reporter, primary screen, RMG-I cells, single concentration; SteadyGlo, 24 h; inhibition, % at 12.6 µM; 1.2% of 360,000 active;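 active = mean replicate inhibition at least 60% with every replicate also reaching 60%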;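 also: luciferase light reporting Pax8 driven TPO promoter activity; plate controls were median of neutral control wells for no effect and mitoxantrone controls for full effect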
# TROY NFkB inh – inhibitors of TROY-driven NF-kB signaling, primary screen, Q293 LMP1-TROYcd cells, NF-kB luciferase, uHTS; inhibition, % at 10 µM; 0.98% of 360,000 active; Q293 LMP1-TROYcd NF-kB luciferase reporter, 4 h; AID 1347056, 2019;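 active = compounds whose plate-normalised and pattern-corrected inhibition of the luciferase reporter signal at the single screening dose is 50% or more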
# TWEAK Fn14 block – inhibitors of TWEAK-Fn14 signaling, primary screen, luciferase reporter cells, uHTS | TWEAK-stimulated Fn14 reporter cells, luciferase luminescence, 8 h | inhibition, % at 10 µM | 2% of 360,000 active; in the data active = inhibition above about 50%
# LGR2 inh – inhibitors of bursicon-induced LGR2 CRE-luciferase signal, primary screen, cell-based, HEK293, CRE-luciferase reporter, bursicon stimulation | Drosophila bursicon receptor LGR2 (rickets) | bursicon-stimulated, 4 h | inhibition, % at 9.99 µM | 0.35% of 380,000 active;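 active = drop in luminescence signal, shown as inhibition above about 50% in the replicate tests, limit read from the data, passing the limit was not always enough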;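 also: agonist challenge used bursicon conditioned medium at about half maximal strength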
# EWS-Fli block – EWS/Fli-driven NR0B1 reporter inhibitors, primary screen, A673 cells, NR0B1 luciferase, luminescence, MLPCN library; 0.67% of 350,000 active; inhibition, % at 12.6 µM; AID 651661, 2012; viability-normalised;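 active = mean inhibition of at least 50% after viability correction, with every replicate also passing that limit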;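 also: firefly luciferase signal divided by Alamar Blue viability fluorescence both relative to DMSO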
# The depositor's hits bear a star; ? = inconclusive; / = not tested or not shown.
SMILES,LMP1 NFkB inh,PAX8 inh HTS,TROY NFkB inh,TWEAK Fn14 block,LGR2 inh,EWS-Fli block
CC1(C(=O)NCC2CCOCC2)Cc2c(-c3cccc(C(F)(F)F)c3)ccnc2O1 (stereo not drawn),/,22,11,4,6,52*
CN(Cc1ccccc1)C(=O)c1ccc(Nc2nc(C(N)Cc3ccc(C(F)(F)F)cc3)cs2)nc1 (stereo not drawn),/,87*,27,28,0,34
N#Cc1ccc(/C=C/C(=O)c2cccnc2)cc1,6,1,40,-1,81*,-6
COc1ccccc1C(=O)Nc1nc(-c2ccc3c(c2)OCCO3)cs1,3,-15,51*,5,1,2
COc1ccc(S(=O)(=O)Nc2cccc3c2O[C@@H](CN(C)C(=O)NC(C)C)[C@@H](C)CN([C@@H](C)CO)C3=O)cc1,/,/,/,/,-21,-5
O=C(CCc1ccccc1)N1CCN(C(=O)CCc2ccccc2)CC1,9,/,4,27,-1,2
Cc1noc(C)c1NC(=O)N(C)C[C@@H]1OCCCC[C@H](C)Oc2ccc(NS(=O)(=O)c3ccc(F)cc3)cc2C(=O)N([C@H](C)CO)C[C@@H]1C,/,-10,/,/,-23,-6
COc1ccc(OC)c(C2CC(c3ccccc3)=NN2C(=S)Nc2ccccc2)c1 (stereo not drawn),4,15,-2,9,-21,52*
COc1ccc(CCN2C(=O)CSC2=S)cc1OC,26,90*,-12,3,6,22
Cc1cc(N2CCC(C)CC2)n2nc(C)c(-c3ccccc3)c2n1,-2,5,-12,-10,/,/
CC(C)n1cc(/C=C2\NC(=O)N(c3cccc(Cl)c3)C2=O)c2ccccc21,-4,/,12,19,10,/
O=C(Nc1ccc2c(c1)OCCO2)C(c1cc2ccccc2o1)N1CCN(c2ccc(F)cc2)CC1 (stereo not drawn),/,-76,85*,85*,23,-14
COC(=O)c1cc(=O)n(Cc2ccc(F)cc2)c(=Nc2ccccc2)s1,-3,4,3,32,24,21
COCC(C)n1c(C)cc(C(=O)COC(=O)c2c(NC(C)=O)sc(C)c2C)c1C (stereo not drawn),14,14,65*,15,/,/
O=C(CCN1CCCCC1)N[C@@H]1CC[C@@H](CCNS(=O)(=O)c2ccc(Cl)cc2)O[C@@H]1CO,/,1,/,/,6,3
Cc1ccc(S(=O)(=O)N(C)C[C@@H]2Oc3ccc(NC(=O)Nc4ccc(C(F)(F)F)cc4)cc3CC(=O)N([C@@H](C)CO)C[C@H]2C)cc1,/,49,/,/,24,-1
C[C@@H]1CN([C@H](C)CO)C(=O)c2cc(NS(=O)(=O)c3cn(C)cn3)ccc2O[C@@H]1CN(C)C(=O)NC1CCCCC1,/,/,/,/,23,5
CCC1CCCCN1S(=O)(=O)c1ccc(NC(=O)c2nc(S(C)(=O)=O)ncc2Cl)cc1 (stereo not drawn),4,104*,83*,77*,3,69*
COc1ccc(S(=O)(=O)Nc2ccc3c(c2)C(=O)N([C@@H](C)CO)C[C@@H](C)[C@H](CN(C)C(=O)C2CCCCC2)OCCCC[C@H](C)O3)cc1,/,-14,/,/,-16,9
CCN1CCN(c2oc(-c3ccc(OC)cc3)nc2C#N)CC1,-2,/,-17,-2,/,/
O=C(CCl)N1c2ccccc2Oc2ccc3ccccc3c21,-8,-21,73*,69*,-48,-114
CN1C(=O)c2cc(NC(=O)c3ccccc3)ccc2OC[C@H]2O[C@@H](CC(=O)O)CC[C@H]21,/,8,/,/,14,-1
Cn1ccc2c(-c3cccc4ccccc34)cc3c(c21)C1CCC3C1 (stereo not drawn),/,-17,77*,82*,11,-12
COc1ccc2c3c([nH]c2c1)[C@H](CO)N(Cc1ccncc1)CC31CCN(C(=O)CN(C)C)CC1,/,-14,/,/,-11,1
COc1ccccc1S(=O)(=O)N(C)C[C@@H]1OCc2ccccc2-c2c(n(C)c3ccccc23)C(=O)N([C@@H](C)CO)C[C@H]1C,/,69*,/,/,32,20
SMILES,LMP1 NFkB inh,PAX8 inh HTS,TROY NFkB inh,TWEAK Fn14 block,LGR2 inh,EWS-Fli block
Nc1ccc(C(=O)NNC(=O)C2COc3ccccc3O2)cc1[N+](=O)[O-] (stereo not drawn),-3,-5,11,-20,1,6
C[C@H](CO)N1C[C@H](C)[C@@H](CN(C)S(=O)(=O)c2ccccc2)Oc2ccc(NC(=O)CCC(F)(F)F)cc2CC1=O,/,-2,/,/,14,8
O=C(O)c1cc(N/N=C/c2cccc3ccccc23)ccc1Cl,-45,-147,-19,101*,-143,-147
CC1=C(CC(=O)O)c2cc(F)ccc2/C1=C/c1ccc(S(C)=O)cc1 (stereo not drawn),0,-16,8,10,19,12
Cc1ccc(-c2nc(S(=O)(=O)c3ccc(C)cc3)c(N3CCOCC3)o2)cc1,-2,-13,14,65*,-12,-1
O=C(CSc1nccc(=O)[nH]1)Nc1ccc2ccccc2c1,-6,28,35,28,6,4
C[C@@H]1CN([C@@H](C)CO)C(=O)c2cc(NC(=O)C3CCCCC3)ccc2O[C@H]1CN(C)Cc1ccc2c(c1)OCO2,/,/,/,/,-1,2
O=[N+]([O-])c1ccc(Cl)cc1Sc1nc2ccccc2o1,2,/,-7,15,21,12
COc1ccc(CN(C)C[C@H]2OCCCC[C@H](C)Oc3ccc(NC(=O)Nc4ccc(F)cc4)cc3C(=O)N([C@H](C)CO)C[C@@H]2C)cc1,/,-12,/,/,-4,-5
Cc1c(/C=N/NC(=O)c2ccc(O)cc2)c2ccccn2c1C(=O)c1ccc(F)cc1,-23,8,-4,54*,9,/
O=C(CCCOc1ccc(Cl)cc1Cl)NCCc1ccccn1,29,-4,69*,31,6,46
Nc1cc(N)nc(SCC(=O)c2ccc3c(c2)NC(=O)CO3)n1,44*,-3,2,-16,-4,-3
COc1ccc(-c2cn[nH]c2-c2ccc(OCc3ccc([N+](=O)[O-])cc3)cc2O)cc1OC,5,32,50,83*,-25,24
Cn1nnnc1Sc1ncnc2scc(-c3ccc(-c4ccccc4)cc3)c12,28,77*,4,78*,10,-5
O=C1c2ccccc2C(Nc2ccc3c(c2)OCCO3)N1Cc1ccc2c(c1)OCO2 (stereo not drawn),14,-48,63*,74*,-10,19
C[C@@H]1CN([C@@H](C)CO)C(=O)Cc2cc(N(C)C)ccc2O[C@@H]1CN(C)Cc1ccc(C(=O)Nc2ccccc2N)cc1,/,76*,/,/,-10,?
COc1ccc(NC(=O)Nc2cccc(F)c2)c(OC)c1,1,-28,-70,0,-14,-33
CC(=O)c1ccc(N(C(=O)Cc2c[nH]c3ccccc23)C(C(=O)NC2CCCCC2)c2cccs2)cc1 (stereo not drawn),-16,-13,-1,27,/,/
C[C@@H]1CN([C@@H](C)CO)C(=O)c2cc(NC(=O)Nc3ccc(C(F)(F)F)cc3)ccc2O[C@@H](C)CCCCO[C@H]1CN(C)CC1CCCCC1,/,-2,/,/,/,47
CO[C@@H]1CN(C)C(=O)c2cc(NS(=O)(=O)c3ccccc3C)ccc2OC[C@@H](C)N(C)C[C@H]1C,/,2,/,/,-17,6
N=C(N)SCc1cn(-c2ccccc2)nc1-c1ccc(Br)cc1,-44,32,9,1,100*,34
COc1ccc(-c2noc(CCCCC(=O)N3CCN(c4cc(C)ccc4C)CC3)n2)cc1,37,41,44,64*,26,44
